Experimental data taken from PubChem BioAssay (NCATS).
Values joined by “and” are separate entries in the source; they are usually repeats but may differ in a detail not shown here. Identical values can stand only once. Inconclusive results are not listed. Active and inactive are the calls of the source. Calls follow the shape of the dose curve; as a rule, active = well fitted curve in the direction sought with a large enough effect; inconclusive = small, poorly fitted or top-dose-only effect, or another doubt; inactive = no such curve, though single readings can be large; an effect the other way counts as inactive or inconclusive. Peptide text beside a SMILES is read from it.

Experiments:
[1] = target: Phospholipid hydroperoxide glutathione peroxidase GPX4 (Homo sapiens) (UniProt P36969); assay: Primary qHTS Assay for Inhibitors of Recombinant Selenoprotein Glutathione Peroxidase 4 (GPX4) (AID 1845192); conditions: recombinant GPX4, GR-coupled NADPH fluorescence, 15 min; series mostly up to 50 µM; also: nearly all actives have a fitted effect of over 65% in size
Summary of the method: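 NADPH consumption followed by fluorescence at 340/450 nm, t=0 and after 15 min at room temperature. Reaction started with cumene hydroperoxide (0.5 mM final) after 30 min compound–GPX4 preincubation; final 200 nM GPX4, 100 nM GR, 1 mM GSH, 0.5 mM NADPH.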

[2] = Quantitative High-Throughput drug screen in 47 multiple myeloma cell lines against the NCATS MIPE library collection: FR4_PLB cell viability assay (AID 1918924; also: nearly all actives have a fitted effect of over 35% in size); conditions: FR4_PLB myeloma cells viability, CellTiter-Glo ATP, 48 h; series mostly up to 45.8 µM
Summary of the method: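 Myeloma cells (500 per well) were exposed to MIPE 4.0 compounds by pin transfer and incubated 48 hours at 37C, 5% CO2. Viability was read as ATP by CellTiter-Glo luminescence, normalised to DMSO (100%) and media-only (0%) wells.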

[3] = Quantitative High-Throughput drug screen in 47 multiple myeloma cell lines against the NCATS MIPE library collection: EJM_DSMZ cell viability assay (AID 1918926; also: nearly all actives have a fitted effect of over 30% in size); conditions: EJM myeloma cell viability, CellTiter-Glo ATP, 48 h; series mostly up to 45.8 µM
Summary of the method: (§1)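 Myeloma cell lines, 500 cells per well, exposed to MIPE 4.0 library compounds for 48 h at 37C, 5% CO2. Viability from ATP by CellTiter-Glo luminescence; normalised to DMSO (100%) and media-only (0%) wells.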

[4] = Quantitative High-Throughput drug screen in 47 multiple myeloma cell lines against the NCATS MIPE library collection: Delta47_JCRB cell viability assay (AID 1918925; also: nearly all actives have a fitted effect of over 45% in size); conditions: Delta47 myeloma viability, CellTiter-Glo ATP, 48 h; series mostly up to 45.8 µM
Summary of the method: as §1

[5] = Quantitative High-Throughput drug screen in 47 multiple myeloma cell lines against the NCATS MIPE library collection: ARP1_JJKsccF8 cell viability assay (AID 1918928; also: nearly all actives have a fitted effect of over 40% in size); conditions: ARP1 myeloma cells viability, CellTiter-Glo ATP, 48 h; series mostly up to 45.8 µM
Summary of the method: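 Cell viability inhibition in this qHTS is measured via ATP content (CellTiter-Glo) after 48 h drug exposure at 37 °C. Wells hold 500 cells; DMSO-treated wells define 100% and medium-only wells 0%.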

[6] = Quantitative High-Throughput drug screen in 47 multiple myeloma cell lines against the NCATS MIPE library collection: AMO1_DSMZ cell viability assay (AID 1918927; also: nearly all actives have a fitted effect of over 30% in size); conditions: AMO1 myeloma cells viability, CellTiter-Glo ATP luminescence, 48 h; series mostly up to 45.8 µM
Summary of the method: as §1

Measured: Potency
Potency is read from the fitted curve at half-maximal effect.

Phospholipid hydroperoxide glutathione peroxidase GPX4 (Homo sapiens), sequence (P36969 whole entry, looked up): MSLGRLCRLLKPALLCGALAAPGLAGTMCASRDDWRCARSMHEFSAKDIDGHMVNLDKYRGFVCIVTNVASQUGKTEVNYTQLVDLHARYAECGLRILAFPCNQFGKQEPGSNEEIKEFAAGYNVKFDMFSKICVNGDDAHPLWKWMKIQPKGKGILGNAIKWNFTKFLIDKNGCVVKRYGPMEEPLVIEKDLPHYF

O=C(c1ccccc1)c1ccc2n1CCC2C(=O)O (stereo unspecified)
inactive: [1] | [2]
active: [3] 2.35 µM

COC(=O)[C@H](Cc1ccccc1)NC(=O)[C@@H](N)CC(=O)O (H-Asp-Phe-OMe)
not listed: [6]
inactive: all other assays above

Cc1cc(C2CCCCC2)n(O)c(=O)c1
inactive: [1]
active: [2] 6.62 µM | [3] 16.6 µM | [6] 7.43 µM | [5] 9.35 µM

Cc1cc(=O)oc2cc(O)ccc12
active: [1] 12.8 µM and 1.61 µM
not listed: [4]
inactive: all other assays above

CC1=C(C)C(=O)C(C(CCCCCC(=O)O)c2ccccc2)=C(C)C1=O (stereo unspecified)
active: [1] 11.2 µM
inactive: [2] | [3]

CCCCCCCCCCCCCCCCCCCCCCO
not listed: [4]
inactive: all other assays above

O=C1c2ccccc2-c2n[nH]c3cccc1c23
inactive: [1] | [2]
active: [3] 0.0017 µM | [6] 20.9 µM

CC1Cc2ccccc2N1NC(=O)c1ccc(Cl)c(S(N)(=O)=O)c1 (stereo unspecified)
not listed: [6]
inactive: all other assays above

CCCc1cc(=O)[nH]c(=S)[nH]1
not listed: [4]
inactive: all other assays above

COc1cc(OC)c(C(=O)CCCN2CCCC2)c(OC)c1
not listed: [6]
inactive: all other assays above

O=C(O)CCNC(=O)c1ccc(N=Nc2ccc(O)c(C(=O)O)c2)cc1
not listed: [6]
inactive: all other assays above

Cc1cccc(CN2CCN(C(c3ccccc3)c3ccc(Cl)cc3)CC2)c1 (stereo unspecified)
inactive: [1] | [2]
active: [3] 18.7 µM

CCN(CC)CCOc1ccc(Nc2ncc3cc(-c4c(Cl)cccc4Cl)c(=O)n(C)c3n2)cc1
active: [2] 0.935 µM | [3] 2.09 µM | [6] 0.166 µM | [5] 2.64 µM
inactive: [1]

Oc1ccc2ccccc2c1SSc1c(O)ccc2ccccc12
active: [2] 20.9 µM | [4] 16.6 µM | [6] 20.9 µM | [5] 23.5 µM
inactive: [1]

Nc1cccc2c1CN(C1CCC(=O)NC1=O)C2=O (stereo unspecified)
not listed: [6]
inactive: all other assays above

O=C(O)c1cn(-c2ccc(F)cc2)c2cc(N3CCNCC3)c(F)cc2c1=O
inactive: [1] | [2] | [3] | [6]

CCC[C@@H]1C[C@@H](C(=O)N[C@@H]([C@H]2O[C@H](SC)[C@H](O)[C@@H](O)[C@H]2O)[C@@H](C)O)N(C)C1
active: [3] 3.32 µM
not listed: [4]
inactive: all other assays above

CC1(C)C(=O)N(CCN2CCC(C(=O)c3ccc(F)cc3)CC2)c2ccccc21
inactive: [1] | [2] | [3]
active: [6] 6.62 µM | [5] 20.9 µM

CCCCC(CC)COC(=O)C(C#N)=C(c1ccccc1)c1ccccc1 (stereo unspecified)
not listed: [4]
inactive: all other assays above

C[C@H](Cc1ccc(O)c(O)c1)[C@@H](C)Cc1ccc(O)c(O)c1
inactive: [1]
active: [2] 2.09 µM | [4] 16.6 µM | [5] 20.9 µM

Cc1cccc(-c2[nH]ncc2-c2ccc3ncccc3n2)n1
active: [2] 0.118 µM
not listed: [4]
inactive: all other assays above

O=C1c2c(O)cc(O)cc2OC(c2ccc(O)c(O)c2)C1O (stereo unspecified)
not listed: [6]
inactive: all other assays above

CCOC(=O)C1=C[C@@H](OC(CC)CC)[C@H](NC(C)=O)[C@@H](N)C1
not listed: [4]
inactive: all other assays above

Cc1nc(-c2ccc(OCC(C)C)c(C#N)c2)sc1C(=O)O
not listed: [6]
inactive: all other assays above

CCOC(=O)C1=C(O)C(=O)N(Cc2ccccc2)C1
inactive: [1] | [2] | [3]

O=C(NCCO[N+](=O)[O-])c1cccnc1
inactive: [1] | [2] | [3] | [5]

CCCCc1ccc2nc(NC(=O)OC)[nH]c2c1
inactive: [1]
active: [2] 0.0021 µM | [3] 0.0264 µM | [5] 0.0066 µM

CC(C)(S)[C@@H](N)C(=O)O
inactive: [1] inactive [at 4.52 µM] | [2] | [3] | [5]

NCCCCNCCCN
inactive: [1] | [6]
active: [4] 23.5 µM | [3] 23.5 µM | [5] 16.6 µM
